From the supplement of paper PMC11732987, “Enantioselective OTUD7B fragment discovery through chemoproteomics screening and high-throughput optimisation” (Communications Chemistry, 2025)

Legend:
Assay in all cases: log2 ratio of Biotin-Ahx-Ub-VS probe labelling (fragment/DMSO); higher = less target engagement (more negative = stronger competition), active = hit call of the paper (q ≤ 0.05, log2 ratio ≤ -1)
Conditions in all cases: compound concentration: 200 uM; treatment time: 3 h
USP9X = USP9X (UniProt Q93008)
Sequence of USP9X (Q93008 whole entry, the tested form may be a part): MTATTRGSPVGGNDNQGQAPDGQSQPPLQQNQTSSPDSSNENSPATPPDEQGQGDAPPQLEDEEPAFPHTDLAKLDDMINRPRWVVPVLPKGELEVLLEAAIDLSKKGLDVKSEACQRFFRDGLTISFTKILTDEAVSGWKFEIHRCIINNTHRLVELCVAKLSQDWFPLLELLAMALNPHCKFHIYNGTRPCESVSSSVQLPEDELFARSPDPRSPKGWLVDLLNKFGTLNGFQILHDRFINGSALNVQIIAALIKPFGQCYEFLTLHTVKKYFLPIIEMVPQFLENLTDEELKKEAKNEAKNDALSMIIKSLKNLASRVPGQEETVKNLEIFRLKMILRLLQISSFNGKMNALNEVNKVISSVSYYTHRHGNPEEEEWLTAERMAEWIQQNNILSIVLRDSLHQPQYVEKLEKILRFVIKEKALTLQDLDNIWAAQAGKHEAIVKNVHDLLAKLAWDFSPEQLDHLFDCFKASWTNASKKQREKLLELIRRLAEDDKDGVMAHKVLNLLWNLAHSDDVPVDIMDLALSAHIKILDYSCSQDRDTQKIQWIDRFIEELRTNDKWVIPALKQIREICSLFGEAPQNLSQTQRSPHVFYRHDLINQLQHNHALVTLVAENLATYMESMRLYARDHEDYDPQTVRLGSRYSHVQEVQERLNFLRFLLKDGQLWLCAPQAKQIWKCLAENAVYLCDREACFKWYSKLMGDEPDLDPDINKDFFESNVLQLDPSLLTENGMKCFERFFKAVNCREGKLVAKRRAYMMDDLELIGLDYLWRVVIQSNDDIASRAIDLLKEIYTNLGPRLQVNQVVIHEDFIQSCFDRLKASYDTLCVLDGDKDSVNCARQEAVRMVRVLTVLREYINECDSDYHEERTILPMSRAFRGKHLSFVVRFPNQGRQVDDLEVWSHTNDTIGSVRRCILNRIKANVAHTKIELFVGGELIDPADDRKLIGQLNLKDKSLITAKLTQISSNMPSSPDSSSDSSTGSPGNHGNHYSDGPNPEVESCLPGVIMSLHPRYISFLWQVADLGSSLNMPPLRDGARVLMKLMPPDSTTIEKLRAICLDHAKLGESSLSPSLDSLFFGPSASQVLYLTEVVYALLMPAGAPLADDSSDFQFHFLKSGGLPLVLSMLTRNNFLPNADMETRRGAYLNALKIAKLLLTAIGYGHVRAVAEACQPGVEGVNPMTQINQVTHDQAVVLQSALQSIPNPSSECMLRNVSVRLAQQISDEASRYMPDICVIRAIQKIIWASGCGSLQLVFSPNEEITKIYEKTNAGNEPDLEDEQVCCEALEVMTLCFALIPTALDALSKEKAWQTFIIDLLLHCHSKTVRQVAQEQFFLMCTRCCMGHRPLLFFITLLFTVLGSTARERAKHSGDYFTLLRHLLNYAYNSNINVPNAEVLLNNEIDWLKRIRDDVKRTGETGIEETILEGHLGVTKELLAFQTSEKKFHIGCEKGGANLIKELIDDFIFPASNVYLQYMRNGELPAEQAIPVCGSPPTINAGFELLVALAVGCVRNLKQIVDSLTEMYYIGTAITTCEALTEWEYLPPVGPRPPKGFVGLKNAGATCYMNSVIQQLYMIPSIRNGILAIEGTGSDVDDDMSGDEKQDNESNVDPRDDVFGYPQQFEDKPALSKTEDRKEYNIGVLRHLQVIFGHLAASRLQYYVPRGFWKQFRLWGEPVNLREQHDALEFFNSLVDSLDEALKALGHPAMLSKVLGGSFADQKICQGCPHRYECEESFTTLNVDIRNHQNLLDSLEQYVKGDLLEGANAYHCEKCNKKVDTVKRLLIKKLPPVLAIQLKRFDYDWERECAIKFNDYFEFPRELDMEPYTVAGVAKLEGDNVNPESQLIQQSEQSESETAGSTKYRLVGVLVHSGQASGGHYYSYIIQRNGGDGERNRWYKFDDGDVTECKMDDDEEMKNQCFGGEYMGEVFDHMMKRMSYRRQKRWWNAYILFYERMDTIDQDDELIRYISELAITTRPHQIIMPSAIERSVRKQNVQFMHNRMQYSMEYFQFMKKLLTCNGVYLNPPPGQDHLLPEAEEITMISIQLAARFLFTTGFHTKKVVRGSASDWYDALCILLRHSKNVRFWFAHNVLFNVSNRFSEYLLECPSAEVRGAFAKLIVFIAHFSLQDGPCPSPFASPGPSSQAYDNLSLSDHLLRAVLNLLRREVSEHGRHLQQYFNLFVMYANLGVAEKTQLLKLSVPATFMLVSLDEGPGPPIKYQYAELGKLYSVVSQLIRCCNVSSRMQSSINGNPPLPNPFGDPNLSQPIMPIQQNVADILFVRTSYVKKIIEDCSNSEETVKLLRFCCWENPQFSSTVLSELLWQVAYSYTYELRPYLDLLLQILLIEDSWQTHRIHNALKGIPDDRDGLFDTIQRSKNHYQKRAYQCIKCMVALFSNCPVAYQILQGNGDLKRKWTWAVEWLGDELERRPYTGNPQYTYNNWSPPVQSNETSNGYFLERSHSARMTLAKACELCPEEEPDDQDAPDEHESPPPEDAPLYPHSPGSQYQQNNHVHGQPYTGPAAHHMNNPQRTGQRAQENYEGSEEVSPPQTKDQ
In short: (§1)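 Labelled DUBs from HEK293T lysate were NeutrAvidin-enriched, digested with LysC and trypsin, and run by diaPASEF LC-MS/MS. Before that, each 495 µg sample in Tris/CHAPS/IGEPAL buffer with protease inhibitors was treated in triplicate with fragment at 200 µM or vehicle for 3 h, then with Biotin-Ahx-Ub-VS at 0.5 µM final for 1 h. Values are average log2 ratios of fragment over vehicle by unpaired t-test, based on global-median-normalised Spectronaut label-free quantities from proteins with ≥2 unique peptides.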

UniProt O00487 = target: UniProt O00487
Sequence of UniProt O00487 (O00487 whole entry): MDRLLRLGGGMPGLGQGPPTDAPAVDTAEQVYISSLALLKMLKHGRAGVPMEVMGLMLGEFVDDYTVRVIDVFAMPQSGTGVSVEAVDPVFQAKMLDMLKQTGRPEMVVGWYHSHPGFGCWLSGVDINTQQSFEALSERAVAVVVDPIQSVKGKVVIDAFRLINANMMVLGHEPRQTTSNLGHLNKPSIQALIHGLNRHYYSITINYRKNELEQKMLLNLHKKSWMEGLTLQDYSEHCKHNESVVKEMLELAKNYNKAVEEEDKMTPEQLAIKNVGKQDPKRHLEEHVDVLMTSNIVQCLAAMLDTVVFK
In short: as §1

UniProt O00507 = target: UniProt O00507
In short: as §1

UniProt P51784 = target: UniProt P51784
Sequence of UniProt P51784 (P51784 whole entry): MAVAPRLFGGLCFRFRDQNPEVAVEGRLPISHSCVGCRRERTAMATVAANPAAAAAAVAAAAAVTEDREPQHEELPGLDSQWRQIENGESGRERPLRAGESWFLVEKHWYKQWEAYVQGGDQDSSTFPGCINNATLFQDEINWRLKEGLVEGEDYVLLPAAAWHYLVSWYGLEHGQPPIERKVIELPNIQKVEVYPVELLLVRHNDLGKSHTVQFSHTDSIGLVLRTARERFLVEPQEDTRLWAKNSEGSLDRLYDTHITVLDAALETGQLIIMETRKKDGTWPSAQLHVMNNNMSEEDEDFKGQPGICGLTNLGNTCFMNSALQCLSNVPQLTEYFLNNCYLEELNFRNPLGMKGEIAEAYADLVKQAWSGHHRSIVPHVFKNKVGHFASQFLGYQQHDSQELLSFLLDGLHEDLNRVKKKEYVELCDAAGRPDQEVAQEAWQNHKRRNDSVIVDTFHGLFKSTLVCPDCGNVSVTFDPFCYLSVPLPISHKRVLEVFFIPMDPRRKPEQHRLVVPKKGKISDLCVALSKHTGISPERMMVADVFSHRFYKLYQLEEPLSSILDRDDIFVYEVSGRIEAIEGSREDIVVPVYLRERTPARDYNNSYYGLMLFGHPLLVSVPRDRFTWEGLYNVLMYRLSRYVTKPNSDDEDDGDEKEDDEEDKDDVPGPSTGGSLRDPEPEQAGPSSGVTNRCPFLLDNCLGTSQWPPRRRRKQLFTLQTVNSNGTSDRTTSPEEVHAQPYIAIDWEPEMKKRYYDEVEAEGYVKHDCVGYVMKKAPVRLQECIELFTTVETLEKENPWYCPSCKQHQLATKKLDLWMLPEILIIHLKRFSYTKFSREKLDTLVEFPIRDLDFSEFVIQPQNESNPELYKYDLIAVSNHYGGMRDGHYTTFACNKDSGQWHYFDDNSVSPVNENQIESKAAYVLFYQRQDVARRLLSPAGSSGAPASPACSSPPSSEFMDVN
In short: as §1

UniProt Q5T2D3 = target: T1, UniProt Q5T2D3
T1 sequence (whole entry): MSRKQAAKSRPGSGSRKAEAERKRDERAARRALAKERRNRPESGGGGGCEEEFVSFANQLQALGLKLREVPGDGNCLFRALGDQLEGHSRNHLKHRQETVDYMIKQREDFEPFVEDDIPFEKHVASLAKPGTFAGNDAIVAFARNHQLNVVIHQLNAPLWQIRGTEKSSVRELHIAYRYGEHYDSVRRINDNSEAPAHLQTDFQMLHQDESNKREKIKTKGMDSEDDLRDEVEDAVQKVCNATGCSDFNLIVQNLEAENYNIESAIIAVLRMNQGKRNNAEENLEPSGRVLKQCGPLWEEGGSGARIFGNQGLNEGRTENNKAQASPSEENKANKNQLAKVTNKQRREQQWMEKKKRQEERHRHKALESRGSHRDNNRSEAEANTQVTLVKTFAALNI
In short: as §1

UniProt Q8TE49 = target: T2, UniProt Q8TE49
T2 sequence (whole entry): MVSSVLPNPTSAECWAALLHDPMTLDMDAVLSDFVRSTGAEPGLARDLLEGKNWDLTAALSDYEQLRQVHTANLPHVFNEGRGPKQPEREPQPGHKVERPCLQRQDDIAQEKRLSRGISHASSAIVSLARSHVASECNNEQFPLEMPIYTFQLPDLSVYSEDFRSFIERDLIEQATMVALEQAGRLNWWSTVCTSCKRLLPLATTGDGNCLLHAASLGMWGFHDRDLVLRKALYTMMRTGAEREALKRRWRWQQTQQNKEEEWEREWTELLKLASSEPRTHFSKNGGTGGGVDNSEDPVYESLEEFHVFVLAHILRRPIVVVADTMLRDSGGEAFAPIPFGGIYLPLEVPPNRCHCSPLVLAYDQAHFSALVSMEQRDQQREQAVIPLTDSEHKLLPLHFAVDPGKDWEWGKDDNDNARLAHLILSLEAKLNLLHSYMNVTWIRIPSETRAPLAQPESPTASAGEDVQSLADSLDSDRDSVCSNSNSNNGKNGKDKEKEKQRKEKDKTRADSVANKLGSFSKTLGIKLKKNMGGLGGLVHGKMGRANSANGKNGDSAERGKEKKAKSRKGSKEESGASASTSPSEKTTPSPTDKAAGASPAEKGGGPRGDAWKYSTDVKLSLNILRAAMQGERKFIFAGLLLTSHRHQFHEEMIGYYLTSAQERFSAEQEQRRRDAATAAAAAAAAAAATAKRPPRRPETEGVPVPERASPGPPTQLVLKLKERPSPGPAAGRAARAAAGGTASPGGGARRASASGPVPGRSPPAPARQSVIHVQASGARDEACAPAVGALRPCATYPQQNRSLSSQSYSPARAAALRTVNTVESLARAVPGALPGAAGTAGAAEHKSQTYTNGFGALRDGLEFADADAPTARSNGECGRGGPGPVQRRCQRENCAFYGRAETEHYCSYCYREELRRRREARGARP
In short: as §1

UniProt Q9P2H5 = target: T3, UniProt Q9P2H5
T3 sequence (whole entry): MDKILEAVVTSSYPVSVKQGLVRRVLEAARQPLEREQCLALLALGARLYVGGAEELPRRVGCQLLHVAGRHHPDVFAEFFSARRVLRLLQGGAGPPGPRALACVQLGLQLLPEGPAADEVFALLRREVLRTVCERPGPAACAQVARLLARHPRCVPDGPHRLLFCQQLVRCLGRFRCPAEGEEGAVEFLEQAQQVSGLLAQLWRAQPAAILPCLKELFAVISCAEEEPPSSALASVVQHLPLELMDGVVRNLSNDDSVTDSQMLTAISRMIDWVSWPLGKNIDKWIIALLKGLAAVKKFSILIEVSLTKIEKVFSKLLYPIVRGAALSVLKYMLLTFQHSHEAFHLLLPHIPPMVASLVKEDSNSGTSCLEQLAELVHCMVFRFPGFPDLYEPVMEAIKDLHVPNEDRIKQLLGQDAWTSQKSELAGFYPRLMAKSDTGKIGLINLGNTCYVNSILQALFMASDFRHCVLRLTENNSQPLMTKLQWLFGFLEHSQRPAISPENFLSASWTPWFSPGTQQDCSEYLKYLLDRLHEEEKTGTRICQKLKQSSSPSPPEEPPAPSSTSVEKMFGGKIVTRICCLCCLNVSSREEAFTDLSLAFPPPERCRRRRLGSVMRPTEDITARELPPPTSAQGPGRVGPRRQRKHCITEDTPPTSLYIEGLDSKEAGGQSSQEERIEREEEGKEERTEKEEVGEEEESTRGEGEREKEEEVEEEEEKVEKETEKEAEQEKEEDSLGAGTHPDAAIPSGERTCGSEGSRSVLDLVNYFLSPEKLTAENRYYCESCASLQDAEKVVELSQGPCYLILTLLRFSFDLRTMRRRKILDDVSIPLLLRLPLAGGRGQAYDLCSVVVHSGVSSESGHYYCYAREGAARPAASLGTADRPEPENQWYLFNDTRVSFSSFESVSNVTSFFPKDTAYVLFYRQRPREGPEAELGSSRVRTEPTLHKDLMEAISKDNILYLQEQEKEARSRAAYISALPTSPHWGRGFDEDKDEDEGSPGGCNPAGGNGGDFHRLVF
In short: as §1

UniProt Q9UGI0 = target: T4, UniProt Q9UGI0
T4 sequence (whole entry): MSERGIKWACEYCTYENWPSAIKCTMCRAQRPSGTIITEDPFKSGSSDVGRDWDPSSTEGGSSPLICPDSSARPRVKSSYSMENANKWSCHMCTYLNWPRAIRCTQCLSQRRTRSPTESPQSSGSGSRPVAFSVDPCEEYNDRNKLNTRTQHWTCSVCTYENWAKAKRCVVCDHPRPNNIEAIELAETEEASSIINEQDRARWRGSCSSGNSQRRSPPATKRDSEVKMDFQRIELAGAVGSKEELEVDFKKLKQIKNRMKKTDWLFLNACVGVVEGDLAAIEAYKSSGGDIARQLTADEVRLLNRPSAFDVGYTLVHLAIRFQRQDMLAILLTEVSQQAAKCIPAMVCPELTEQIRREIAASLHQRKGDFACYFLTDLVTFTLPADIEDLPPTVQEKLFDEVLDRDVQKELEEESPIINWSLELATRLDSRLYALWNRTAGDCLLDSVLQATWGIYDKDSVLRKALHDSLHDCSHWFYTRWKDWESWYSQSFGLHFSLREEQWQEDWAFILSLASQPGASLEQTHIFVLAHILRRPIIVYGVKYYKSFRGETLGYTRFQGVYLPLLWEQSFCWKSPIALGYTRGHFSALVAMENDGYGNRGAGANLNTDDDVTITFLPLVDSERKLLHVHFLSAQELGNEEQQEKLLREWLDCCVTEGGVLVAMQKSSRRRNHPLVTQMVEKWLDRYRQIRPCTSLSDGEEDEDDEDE
In short: as §1

YOD1 = target: T5, YOD1 (UniProt Q5VVQ6)
T5 sequence (whole entry): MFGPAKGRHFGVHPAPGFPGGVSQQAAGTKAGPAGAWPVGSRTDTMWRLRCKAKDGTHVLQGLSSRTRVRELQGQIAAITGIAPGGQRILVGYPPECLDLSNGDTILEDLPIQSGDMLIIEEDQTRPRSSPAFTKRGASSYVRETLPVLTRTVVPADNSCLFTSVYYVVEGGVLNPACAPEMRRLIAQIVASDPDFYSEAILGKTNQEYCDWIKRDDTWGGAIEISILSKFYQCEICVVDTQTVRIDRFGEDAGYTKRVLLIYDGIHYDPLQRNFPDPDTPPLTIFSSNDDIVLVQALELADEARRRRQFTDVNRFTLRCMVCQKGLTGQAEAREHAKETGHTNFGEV
In short: as §1

Measured: log2 ratio of Biotin-Ahx-Ub-VS probe labelling

Cc1cc(CC(C)NC(=O)CCl)n[nH]1 (centres undefined)
inactive: USP9X -0.345 | UniProt O00487 -0.0204 | UniProt O00507 -0.165 | UniProt P51784 -0.131 | UniProt Q5T2D3 -0.595 | UniProt Q8TE49 0.0154 | UniProt Q9P2H5 -0.232 | UniProt Q9UGI0 -0.68 | YOD1 0.241
